# Targets with a hit are over-represented here; the source holds about 7,900 in all. About 0.6% of all pairs of compound and target were hits. Unmarked numbers belong to inactive results.
# Tests used:
# Assay in all cases: log2 fold change, soluble protein after heating vs DMSO (PISA); higher = thermal stabilisation; K562 cells, 10 uM, 30 min; active = over 0.2 and 3.5 SD of the protein, either way, in both replicates (recomputed)
# bafetinib = compound: Cc1ccc(NC(=O)c2ccc(CN3CC[C@H](N(C)C)C3)c(C(F)(F)F)c2)cc1Nc1nccc(-c2cncnc2)n1 [bafetinib]
# Method in brief: (§1)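 K562 cells at 2×10^6 cells/mL were exposed to 10 μM compound for 30 min, then aliquots were heated for 3 min across 48°C-58°C, pooled, and extracted in PBS containing 0.5% NP-40 at 4°C. The supernatant after 21,000xg for 90 min was taken as soluble protein and measured by TMTpro 16plex LC-MS/MS with channel sums equalised. Thermal stability is reported relative to control samples, with values from duplicates. Fold changes are given on a log2 scale.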
# [1] = compound: Cc1cccc(CC(=O)N2CCc3c2ccc(-c2cn(C)c4ncnc(N)c24)c3F)n1
# Method in brief: as §1
# nilotinib = compound: Cc1cn(-c2cc(NC(=O)c3ccc(C)c(Nc4nccc(-c5cccnc5)n4)c3)cc(C(F)(F)F)c2)cn1 [nilotinib]
# Method in brief: as §1
# [2] = compound: Cc1nc(Nc2n[nH]c3c2CN(C(=O)N[C@H](CN(C)C)c2ccccc2)C3(C)C)c2sccc2n1
# Method in brief: as §1
# dasatinib = compound: Cc1nc(Nc2ncc(C(=O)Nc3c(C)cccc3Cl)s2)cc(N2CCN(CCO)CC2)n1 [dasatinib]
# Method in brief: as §1
# [3] = compound: Cc1ncc(-c2ccnc(Nc3ccc(S(C)(=O)=O)cc3)n2)n1C(C)C
# Method in brief: as §1
# [4] = compound: Cn1cc(-c2ccc3c(c2)CCN3C(=O)Cc2cccc(C(F)(F)F)c2)c2c(N)ncnc21
# Method in brief: as §1
# [5] = compound: Cn1cc(-c2ccc3nnc(C(F)(F)c4ccc5ncccc5c4)n3n2)cn1
# Method in brief: as §1
# tipifarnib = compound: Cn1cncc1[C@@](N)(c1ccc(Cl)cc1)c1ccc2c(c1)c(-c1cccc(Cl)c1)cc(=O)n2C [tipifarnib]
# Method in brief: as §1
# mubritinib = compound: FC(F)(F)c1ccc(/C=C/c2nc(COc3ccc(CCCCn4ccnn4)cc3)co2)cc1 [mubritinib]
# Method in brief: as §1
# UniProt O75607, sequence (O75607 whole entry, looked up): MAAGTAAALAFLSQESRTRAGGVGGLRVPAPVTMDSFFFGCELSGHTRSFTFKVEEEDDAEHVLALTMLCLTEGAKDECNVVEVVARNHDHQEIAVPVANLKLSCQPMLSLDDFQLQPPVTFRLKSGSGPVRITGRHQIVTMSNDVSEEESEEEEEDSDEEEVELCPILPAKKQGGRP
# UniProt O15118, sequence (O15118 whole entry, looked up): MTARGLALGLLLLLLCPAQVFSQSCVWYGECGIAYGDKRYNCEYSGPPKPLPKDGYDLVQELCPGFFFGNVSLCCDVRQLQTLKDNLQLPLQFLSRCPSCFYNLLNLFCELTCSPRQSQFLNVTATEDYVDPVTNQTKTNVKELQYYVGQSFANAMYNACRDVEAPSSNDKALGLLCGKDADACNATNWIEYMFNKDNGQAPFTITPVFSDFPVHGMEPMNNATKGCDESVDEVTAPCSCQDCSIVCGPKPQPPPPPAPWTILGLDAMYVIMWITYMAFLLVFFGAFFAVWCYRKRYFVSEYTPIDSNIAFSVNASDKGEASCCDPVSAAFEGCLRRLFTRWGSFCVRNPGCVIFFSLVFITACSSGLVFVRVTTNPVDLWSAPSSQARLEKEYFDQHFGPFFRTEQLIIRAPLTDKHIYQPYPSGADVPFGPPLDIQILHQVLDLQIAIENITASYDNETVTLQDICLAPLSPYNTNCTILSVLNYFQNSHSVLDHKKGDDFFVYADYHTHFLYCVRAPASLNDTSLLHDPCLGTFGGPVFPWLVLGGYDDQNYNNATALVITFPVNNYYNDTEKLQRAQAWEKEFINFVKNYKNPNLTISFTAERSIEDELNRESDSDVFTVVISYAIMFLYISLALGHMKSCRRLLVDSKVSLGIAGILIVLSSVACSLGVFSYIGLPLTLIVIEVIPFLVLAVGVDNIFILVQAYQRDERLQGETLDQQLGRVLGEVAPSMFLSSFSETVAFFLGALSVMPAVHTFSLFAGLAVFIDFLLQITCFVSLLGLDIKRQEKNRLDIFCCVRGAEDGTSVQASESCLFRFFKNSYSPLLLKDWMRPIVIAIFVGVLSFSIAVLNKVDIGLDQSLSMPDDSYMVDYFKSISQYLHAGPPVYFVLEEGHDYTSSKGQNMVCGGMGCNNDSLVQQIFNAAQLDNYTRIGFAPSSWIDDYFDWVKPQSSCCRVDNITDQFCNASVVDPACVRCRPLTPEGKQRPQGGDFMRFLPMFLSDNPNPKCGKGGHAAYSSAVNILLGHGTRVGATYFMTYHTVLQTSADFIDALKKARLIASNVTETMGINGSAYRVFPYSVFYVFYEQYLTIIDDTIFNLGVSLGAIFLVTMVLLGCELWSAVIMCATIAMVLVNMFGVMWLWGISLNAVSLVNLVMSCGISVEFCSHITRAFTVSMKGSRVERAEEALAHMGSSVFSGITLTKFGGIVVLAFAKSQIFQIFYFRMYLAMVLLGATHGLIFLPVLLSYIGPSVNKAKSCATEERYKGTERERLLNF
# UniProt Q9BV86, sequence (Q9BV86 whole entry, looked up): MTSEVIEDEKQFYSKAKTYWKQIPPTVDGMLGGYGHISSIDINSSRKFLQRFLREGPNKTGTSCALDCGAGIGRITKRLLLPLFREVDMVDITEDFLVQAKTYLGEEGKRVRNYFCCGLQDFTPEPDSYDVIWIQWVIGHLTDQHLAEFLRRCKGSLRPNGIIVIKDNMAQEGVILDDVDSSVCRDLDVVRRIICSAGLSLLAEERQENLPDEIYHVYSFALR
# UniProt Q9UMY1, sequence (Q9UMY1 whole entry, looked up): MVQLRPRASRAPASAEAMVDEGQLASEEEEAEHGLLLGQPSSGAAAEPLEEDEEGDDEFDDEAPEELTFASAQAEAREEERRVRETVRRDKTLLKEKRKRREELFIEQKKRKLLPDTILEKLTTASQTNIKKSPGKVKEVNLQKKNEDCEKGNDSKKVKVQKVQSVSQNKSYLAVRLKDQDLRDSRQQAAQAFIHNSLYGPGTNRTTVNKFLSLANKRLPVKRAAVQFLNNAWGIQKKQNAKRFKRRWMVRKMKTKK
# UniProt Q14149, sequence (Q14149 whole entry, looked up): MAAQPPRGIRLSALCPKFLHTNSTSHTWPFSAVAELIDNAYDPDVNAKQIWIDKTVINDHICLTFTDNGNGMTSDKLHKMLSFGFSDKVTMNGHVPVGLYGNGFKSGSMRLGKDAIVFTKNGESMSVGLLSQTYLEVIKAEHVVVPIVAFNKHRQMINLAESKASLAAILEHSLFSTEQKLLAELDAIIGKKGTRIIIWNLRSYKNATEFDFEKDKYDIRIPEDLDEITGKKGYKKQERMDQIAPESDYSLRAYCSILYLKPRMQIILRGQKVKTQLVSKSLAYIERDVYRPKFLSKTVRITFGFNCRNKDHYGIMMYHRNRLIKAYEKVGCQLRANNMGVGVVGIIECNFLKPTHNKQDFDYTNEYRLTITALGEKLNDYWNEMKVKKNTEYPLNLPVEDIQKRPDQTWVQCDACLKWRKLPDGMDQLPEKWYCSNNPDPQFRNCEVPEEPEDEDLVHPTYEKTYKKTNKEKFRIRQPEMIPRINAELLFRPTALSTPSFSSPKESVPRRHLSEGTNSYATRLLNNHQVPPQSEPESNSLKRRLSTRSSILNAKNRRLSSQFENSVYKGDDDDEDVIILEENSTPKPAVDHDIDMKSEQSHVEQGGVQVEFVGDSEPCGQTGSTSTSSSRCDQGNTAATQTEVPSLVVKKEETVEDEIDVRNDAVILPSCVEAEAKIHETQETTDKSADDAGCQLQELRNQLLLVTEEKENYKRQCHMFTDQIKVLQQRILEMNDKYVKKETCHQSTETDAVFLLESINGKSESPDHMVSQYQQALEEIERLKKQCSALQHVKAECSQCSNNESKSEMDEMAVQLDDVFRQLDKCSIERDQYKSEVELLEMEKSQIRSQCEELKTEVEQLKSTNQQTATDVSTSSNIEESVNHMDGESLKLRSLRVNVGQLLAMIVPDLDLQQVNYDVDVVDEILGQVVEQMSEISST
# UniProt P19338, sequence (P19338 whole entry, looked up): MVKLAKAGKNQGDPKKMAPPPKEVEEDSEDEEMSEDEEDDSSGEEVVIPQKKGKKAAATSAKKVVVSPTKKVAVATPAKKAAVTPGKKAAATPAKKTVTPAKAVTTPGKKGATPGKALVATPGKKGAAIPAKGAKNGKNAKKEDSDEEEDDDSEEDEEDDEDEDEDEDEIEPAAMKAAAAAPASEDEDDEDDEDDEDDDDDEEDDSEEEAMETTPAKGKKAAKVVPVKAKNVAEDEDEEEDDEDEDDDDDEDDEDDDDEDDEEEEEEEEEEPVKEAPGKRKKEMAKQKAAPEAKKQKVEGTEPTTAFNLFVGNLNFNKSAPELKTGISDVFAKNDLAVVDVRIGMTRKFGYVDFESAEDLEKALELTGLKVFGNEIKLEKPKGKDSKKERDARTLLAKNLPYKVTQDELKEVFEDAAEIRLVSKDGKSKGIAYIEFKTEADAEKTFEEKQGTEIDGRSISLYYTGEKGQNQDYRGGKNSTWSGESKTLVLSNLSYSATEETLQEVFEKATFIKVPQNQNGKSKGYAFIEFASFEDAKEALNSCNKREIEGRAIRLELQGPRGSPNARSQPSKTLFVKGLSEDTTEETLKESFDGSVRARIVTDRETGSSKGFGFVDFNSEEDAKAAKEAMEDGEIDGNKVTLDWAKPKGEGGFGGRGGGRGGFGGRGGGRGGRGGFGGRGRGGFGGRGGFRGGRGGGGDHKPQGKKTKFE
# UniProt Q9H000, sequence (Q9H000 whole entry, looked up): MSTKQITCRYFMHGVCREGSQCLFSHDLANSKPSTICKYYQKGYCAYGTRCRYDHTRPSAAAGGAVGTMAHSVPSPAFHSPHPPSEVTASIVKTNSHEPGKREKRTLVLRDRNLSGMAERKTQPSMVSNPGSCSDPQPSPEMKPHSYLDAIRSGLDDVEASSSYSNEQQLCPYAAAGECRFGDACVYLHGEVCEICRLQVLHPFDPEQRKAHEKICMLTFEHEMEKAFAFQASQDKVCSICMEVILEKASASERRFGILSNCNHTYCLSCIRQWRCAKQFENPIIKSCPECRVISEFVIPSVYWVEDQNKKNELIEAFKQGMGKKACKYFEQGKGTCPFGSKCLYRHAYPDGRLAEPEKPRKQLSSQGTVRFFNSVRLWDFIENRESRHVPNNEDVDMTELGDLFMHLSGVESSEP
# UniProt Q9Y6R0, sequence (Q9Y6R0 whole entry, looked up): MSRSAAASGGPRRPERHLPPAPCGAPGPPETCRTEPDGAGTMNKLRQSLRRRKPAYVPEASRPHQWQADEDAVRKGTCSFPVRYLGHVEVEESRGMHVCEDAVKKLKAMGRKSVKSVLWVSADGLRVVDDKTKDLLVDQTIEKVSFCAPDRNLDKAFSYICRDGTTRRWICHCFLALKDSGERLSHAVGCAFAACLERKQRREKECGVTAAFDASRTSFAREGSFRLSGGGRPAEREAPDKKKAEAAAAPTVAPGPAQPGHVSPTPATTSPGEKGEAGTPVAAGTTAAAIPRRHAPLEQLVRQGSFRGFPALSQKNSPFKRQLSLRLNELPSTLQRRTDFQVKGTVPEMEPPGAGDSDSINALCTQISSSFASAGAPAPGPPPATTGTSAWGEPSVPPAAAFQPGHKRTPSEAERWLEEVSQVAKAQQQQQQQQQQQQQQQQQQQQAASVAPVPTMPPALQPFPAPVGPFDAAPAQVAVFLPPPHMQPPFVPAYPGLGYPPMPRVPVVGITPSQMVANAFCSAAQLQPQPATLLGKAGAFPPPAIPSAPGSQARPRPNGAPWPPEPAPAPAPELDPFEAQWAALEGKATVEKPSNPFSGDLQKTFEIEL
# UniProt Q9H1E3, sequence (Q9H1E3 whole entry, looked up): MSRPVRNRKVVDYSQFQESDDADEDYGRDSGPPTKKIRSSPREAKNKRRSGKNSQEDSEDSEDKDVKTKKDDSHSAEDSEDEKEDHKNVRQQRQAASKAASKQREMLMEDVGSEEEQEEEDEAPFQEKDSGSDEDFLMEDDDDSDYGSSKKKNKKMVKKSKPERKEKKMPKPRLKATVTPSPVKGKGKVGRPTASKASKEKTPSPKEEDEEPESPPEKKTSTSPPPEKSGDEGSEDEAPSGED
Target,log2 fold change (bafetinib),log2 fold change [1],log2 fold change (nilotinib),log2 fold change [2],log2 fold change (dasatinib),log2 fold change [3],log2 fold change [4],log2 fold change [5],log2 fold change (tipifarnib),log2 fold change (mubritinib)
MPP1 (UniProt Q00013),0.043,0.035,0.073,-0.179,-0.086,-0.019,0.047,-0.023,-0.04,0.034
NUMBL (UniProt Q9Y6R0),-0.002,0.113,-0.001,-0.136,-0.029,0.027,0.041,0.097,0.068,0.28
MLX (UniProt Q9UH92),-0.022,0.094,-0.11,-0.01,0.008,-0.11,-0.054,-0.097,-0.122,-0.061
MKRN2 (UniProt Q9H000),0.073,-0.194,-0.048,-0.062,-0.088,0.066,-0.284,-0.099,-0.01,-0.142
NPM3 (UniProt O75607),0.017,-0.027,-0.045,0.062,0.101,-0.121,0.043,-0.028,0.071,-0.035
NOL7 (UniProt Q9UMY1),0.284,-0.107,-0.016,0.146,0.183,-0.073,-0.257,-0.148,0.154,-0.156
NUDT1 (UniProt P36639),0.129,0.052,-0.087,0.271,-0.127,0.301,0.194,0.06,-0.069,0.137
NIBAN1 (UniProt Q9BZQ8),-0.013,0.121,-0.041,-0.383 (active),-0.14,-0.057,0.001,-0.035,-0.04,0.013
NSUN2 (UniProt Q08J23),-0.059,0.056,-0.038,-0.271,-0.146,-0.222,-0.034,-0.053,-0.033,-0.045
NUCKS1 (UniProt Q9H1E3),-0.114,-0.128,-0.028,-0.13,0.037,0.169,0.005,0.055,0.059,0.034
MRPL46 (UniProt Q9H2W6),0.06,0.014,-0.03,-0.002,-0.006,-0.016,-0.019,0.06,0.095,-0.003
NGLY1 (UniProt Q96IV0),0.039,0.055,-0.068,-0.038,-0.064,0.021,-0.009,-0.034,-0.067,-0.062
MRPS9 (UniProt P82933),0.106,0.067,-0.094,0.008,-0.023,-0.024,-0.073,0.057,-0.025,0.085
MRPS10 (UniProt P82664),0.057,0.119,-0.097,0.006,-0.005,-0.046,0.002,-0.096,-0.104,0.1
MORC3 (UniProt Q14149),-0.014,0.009,-0.173,0.09,-0.154,0.105,0.011,-0.026,0.006,-0.212
NDUFA9 (UniProt Q16795),-0.019,0.033,-0.056,0.005,-0.127,0.012,0.002,-0.007,-0.033,0.223 (active)
NPC1 (UniProt O15118),-0.211 (active),-0.02,0.024,-0.017,-0.001,0.05,0.004,0.012,0.038,-0.027
NPEPPS (UniProt P55786),0.031,0.011,0.002,0.121,-0.083,-0.063,0.085,0.02,-0.032,0.102
MRPS2 (UniProt Q9Y399),0.191,0.175,-0.119,0.019,-0.026,-0.062,0.043,0.035,-0.074,0.14
"NA, A0A0B4J2A0",-0.066,0.024,0.035,-0.024,-0.111,0.006,0.025,-0.015,0.007,-0.011
NTMT1 (UniProt Q9BV86),0.009,0.068,0.056,0,-0.036,0.023,0.073,0.076,0.043,0.138
NDUFB10 (UniProt O96000),-0.105,-0.11,-0.02,0.026,-0.011,-0.021,0.015,0.081,0.044,0.019
NSMCE2 (UniProt Q96MF7),-0.059,0.282 (active),0.014,-0.202,0.025,0.016,0.016,-0.104,0.008,0.009
OGFOD1 (UniProt Q8N543),-0.042,-0.033,-0.015,0.039,-0.009,-0.021,0.01,0.078,-0.05,-0.04
NCL (UniProt P19338),0.272,0,-0.033,0.026,0.209,0.051,-0.445,-0.237,0.225,-0.325
OTUD4 (UniProt Q01804),0.069,-0.016,0.037,-0.039,0.046,-0.077,-0.082,-0.09,0.064,-0.024
OTULIN (UniProt Q96BN8),-0.039,0.066,-0.091,-0.124,-0.169,0.033,-0.051,0.235,-0.081,0.152
MT-ATP6 (UniProt P00846),0.162,0.086,0.006,0.005,-0.101,-0.043,-0.024,0.11,0.231,0.028
MPHOSPH10 (UniProt O00566),0.137,-0.045,-0.055,-0.028,0.138,-0.199,-0.259,-0.001,0.246,-0.069

# Reference: the supplement of paper PMC10849652
